Test results from the supplement of paper PMC11150407.
The campaign covered roughly 2,100 compounds. About 180 (8.6%) showed an effect of 50% or more. This is one part of a sample in which strong results are shown more often than they occur.

What follows are compounds tested on MOLM1 and UCSD/AML1 (averaged) (assay: cell viability relative to DMSO control (POC); higher = less growth inhibition). Details: 1 µM; 72 h.
Protocol: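 Primary viability screen in the 3q26 EVI1-high AML cell lines MOLM1 and UCSD/AML1 (1.5e3 cells/well, 384-well), compounds at 1 uM for 72 h. ATP CellTiter-Glo read-out given as percent of viable cells over DMSO control (POC), averaged over duplicates. DMSO was the negative control and 5 uM etoposide the positive control. This mapping covers the MicroSource Spectrum and Selleck anticancer libraries (drug names).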
`C=C1C2CC[C@@]3(C)[C@H](c4ccoc4)OC(=O)C[C@]13O[C@H]1CC(O)C(C)(C)C(CC(=O)OC)[C@@]21C` (stereo partly drawn) [3alpha-HYDROXY-3-DEOXYANGOLENSIC ACID METHYL ESTER] was tested, and the cell viability was 97.3%. Work on `O=C(O[C@@H]1Cc2c(O)cc(O)cc2O[C@@H]1c1cc(O)c(=O)c2c(O)c(O)cc([C@H]3Oc4cc(O)cc(O)c4C[C@H]3O)c2c1)c1cc(O)c(O)c(O)c1` yielded a cell viability of 101%. In the case of `C=C[C@@](C)(O)CCC1C(=C)CCC2[C@@](C)(CO)CCC[C@]12C` (some centres not stated), the cell viability is reported as 112%. Compound `COc1cc(O)c(C(C)=O)c(O)c1` has a cell viability of 110%. In the case of `CS(=O)(=O)N1CCc2c(-c3cnc(N)nc3)nc(N3CCOCC3)nc21`, the cell viability is reported as 47.5%. `O=C(Nc1ccc(C(=O)O)c(O)c1)c1ccccc1` gave a cell viability of 96.4%. With `CC(C)[C@H](C(=O)Nc1ccc(C(=O)NO)cc1)c1ccccc1` the cell viability was 0.459%. Work on `CC(=O)Nc1ccccc1` yielded a cell viability of 101%. With `O=c1c(O)c(-c2ccc(O)c(O)c2)oc2cc(O)ccc12` the cell viability was 94%. With `C[C@]12CCC3c4ccc(OS(=O)(=O)O)cc4CCC3C1CC[C@H]2O` (some centres not stated) the cell viability was 98.1%. For `O=C(O)c1cc(=O)c(O)c2c(O)c(O)c(O)cc2c1`, the cell viability was 115%. `CNc1ccccc1C(=O)N1CCc2c([nH]c3ccccc23)C1=O` gave a cell viability of 88.5%. Work on `Cc1occc(=O)c1O` yielded a cell viability of 103%. `Cc1nc(Nc2ncc(C(=O)Nc3c(C)cccc3Cl)s2)cc(N2CCN(CCO)CC2)n1` gave a cell viability of 29.5%. Work on `CCCC(=O)[O-].[Na+]` [Sodium butyrate] yielded a cell viability of 91.3%. `Cn1cc(-c2ccc3nnc(C(F)(F)c4ccc5ncccc5c4)n3n2)cn1` gave a cell viability of 101%. In the case of `Cn1cc(-c2ccc3nnc(Sc4ccc5ncccc5c4)n3n2)cn1`, the cell viability is reported as 82.3%. `OCCn1cc(-c2cnc3nnn(Cc4ccc5ncccc5c4)c3n2)cn1` showed a cell viability of 26.7%. `C[C@]12CC[C@H](O)CC1=CC[C@@H]1[C@@H]2CC[C@]2(C)C(c3cccnc3)=CC[C@@H]12` [Abiraterone (CB-7598)] gave a cell viability of 102%. Work on `COc1cc2c(cc1OC)[C@@H]1Cc3ccc(OC)c(OC)c3CN1CC2` yielded a cell viability of 108%. `CN(C)CCOc1ccc(-c2nc(-c3ccncc3)c(-c3ccc4c(c3)CC/C4=N\O)[nH]2)cc1` gave a cell viability of 76.1%. `COc1cc(/C=C/C(=O)O)ccc1O` gave a cell viability of 104%. `O=C1C=C2CC3(O)COc4cc(O)ccc4C3=C2C=C1O` (configuration not stated) showed a cell viability of 99.3%. For `Cc1cnc(NC(=O)Nc2cc(Br)c(C)cc2OC[C@@H]2CNCCO2)cn1`, the cell viability was 46.1%. `COc1c2ccoc2nc2c(OC)c(OCC(O)C(C)(C)O)ccc12` (configuration not stated) was tested, and the cell viability was 90.2%. With `CC(C)=CC1C(CO)C1(C)C` (configuration not stated) the cell viability was 104%. With `Nc1ncnc2c1ncn2[C@@H]1O[C@H](COP(=O)(O)O)[C@@H](O)[C@H]1O` the cell viability was 99.1%. `NC(=O)c1ccc[n+]([C@@H]2O[C@H](COP(=O)([O-])OP(=O)(O)OC[C@H]3O[C@@H](n4cnc5c(N)ncnc54)[C@H](O)[C@@H]3O)[C@@H](O)[C@H]2O)c1` was tested, and the cell viability was 81.6%. `Nc1nc(Cl)nc2c1ncn2[C@@H]1O[C@H](CO)[C@@H](O)[C@@H]1F` [Clofarabine] showed a cell viability of 6.72%. For `Nc1ncnc2c1ncn2[C@H]1C[C@H](O)[C@@H](CO)O1`, the cell viability was 90.9%. `COc1nc(N)nc2c1ncn2[C@@H]1O[C@H](CO)[C@@H](O)[C@@H]1O` [Nelarabine (Arranon)] was tested, and the cell viability was 109%. In the case of `Nc1ncn([C@@H]2O[C@H](CO)[C@@H](O)[C@H]2O)c(=O)n1` [Azacitidine (Vidaza)], the cell viability is reported as 84.2%. Work on `CCc1cn([C@H]2C[C@H](O)[C@@H](CO)O2)c(=O)[nH]c1=O` yielded a cell viability of 91.5%. In the case of `Nc1nc(Cl)nc2c1ncn2[C@H]1C[C@H](O)[C@@H](CO)O1` [Cladribine], the cell viability is reported as 5.67%. `Nc1ncn([C@@H]2O[C@H](CO)[C@@H](O)[C@H]2O)c(=O)n1` was tested, and the cell viability was 77.4%. Compound `O=c1[nH]c(=O)n([C@H]2C[C@H](O)[C@@H](CO)O2)cc1F` has a cell viability of 83.1%. `Nc1ncn([C@H]2C[C@H](O)[C@@H](CO)O2)c(=O)n1` [Decitabine] gave a cell viability of 41.3%. In the case of `Nc1nc(F)nc2c1ncn2[C@@H]1O[C@H](COP(=O)(O)O)[C@@H](O)[C@@H]1O` [Fludarabine Phosphate (Fludara)], the cell viability is reported as 44.2%. `Nc1nc(F)nc2c1ncn2[C@@H]1O[C@H](COP(=O)(O)O)[C@@H](O)[C@@H]1O` showed a cell viability of 74.4%. For `O=c1[nH]c(=O)n([C@H]2C[C@H](O)[C@@H](CO)O2)cc1F` [Floxuridine], the cell viability was 64.4%. With `Nc1nc(F)nc2c1ncn2[C@@H]1O[C@H](CO)[C@@H](O)[C@@H]1O` [Fludarabine (Fludara)] the cell viability was 53%. `OC[C@@H](O)[C@@H](O[C@@H]1O[C@H](CO)[C@@H](O)[C@H](O)[C@H]1O)[C@H](O)[C@@H](O)CO` showed a cell viability of 92.2%. For `COc1ccc([C@H]2Oc3cc(OC)cc(OC)c3C[C@H]2O)cc1`, the cell viability was 98.4%. `COC(=O)C[C@H]1C2(C)CC34OC5(C)O[C@@]6([C@H](OC)C(OC(=O)C(C)C)[C@]7(C)C(/C(=C(/OC)C(C)C)C(=O)O[C@H]7c7ccoc7)[C@@]6(O5)[C@H](OC)[C@@]3(OC)C2OC(C)=O)[C@]14C` (some centres not stated) gave a cell viability of 105%. `Cc1c(C(=O)O)c(O)cc2c1C(=O)c1c(O)c([C@@H]3O[C@H](CO)[C@@H](O)[C@H](O)[C@H]3O)c(O)c(O)c1C2=O` gave a cell viability of 92.5%. `O=C(O)c1cccc(O)c1O` gave a cell viability of 107%. `C[C@H]1[C@H](C)CC[C@]2(CO)CC[C@]3(C)C(=CC[C@@H]4[C@@]5(C)CC[C@H](O)C(C)(C)[C@@H]5CC[C@]43C)[C@H]12` was tested, and the cell viability was 110%. Work on `CC(=O)O[C@@H]1CC2C(C)(C)C(=O)CC[C@]2(C)C2CC[C@]3(C)C(=CC(=O)O[C@H]3c3ccoc3)[C@@]21C` (some centres not stated) yielded a cell viability of 110%. Work on `COc1c(OC)c2occc2c2oc(=O)ccc12` yielded a cell viability of 117%. `CC(=O)O[C@H]1CC[C@]2(C)[C@H]3CC=C4[C@@H]5CC(C)(C)CC[C@]5(C)CC[C@@]4(C)[C@]3(C)CC[C@H]2C1(C)C` [beta-AMYRIN ACETATE] showed a cell viability of 107%. `CC(=O)CC(=O)CCC(=O)O` gave a cell viability of 96.2%. With `CCOC(=O)c1c(C)cc(O)cc1O` the cell viability was 104%. With `CC1=CCCC(C)=CCC(C)(C)C=CC1` [HUMULENE (alpha)] the cell viability was 113%. For `CN(C)Cc1ccc(-c2nc3cccc4c3n2CCNC4=O)cc1`, the cell viability was 100%. Work on `Nc1ccc(-c2ccc3ncc4ccc(=O)n(-c5cccc(C(F)(F)F)c5)c4c3c2)cn1` [Torin 2] yielded a cell viability of 10%. Work on `CCC(=O)N1CCN(c2ccc(-n3c(=O)ccc4cnc5ccc(-c6cnc7ccccc7c6)cc5c43)cc2C(F)(F)F)CC1` [Torin 1] yielded a cell viability of 20.8%. `COc1ccc2c3n(c(=NC(=O)c4cccnc4)nc2c1OC)CCN3` was tested, and the cell viability was 64.3%. `COc1cc(C)c(C(=O)O)c(O)c1` showed a cell viability of 100%. `S=C(NCc1ccc2c(c1)OCO2)N1CCN(c2ncnc3c2oc2ccccc23)CC1` [Amuvatinib (MP-470)] was tested, and the cell viability was 77.9%. Compound `COC(=O)[C@@H]1OC(=O)[C@H]2O[C@@]23[C@@]1(C)CCC1[C@@]2(C)CCC(=O)C(C)(C)C2C[C@@H](OC(C)=O)[C@]13C` (some centres not stated) has a cell viability of 99%. For `O=C(Nc1c[nH]nc1-c1nc2ccc(CN3CCOCC3)cc2[nH]1)NC1CC1`, the cell viability was 17.5%. Compound `CC(=O)Oc1cc(OC(C)=O)c2c(c1)O[C@H](c1ccc(OC(C)=O)c(OC(C)=O)c1)[C@H](OC(C)=O)C2` has a cell viability of 104%.
